Test results as given in paper PMC12136788.
Residue numbers refer to the chain shown, from its start. Over roughly 24,000 sequences, “enrichment r” has its median near 0.99; the highest 2% begin near 3.7. What follows is part of a selection rich in the highest values, with near analogues and random picks from the rest.

T1: UNK ZnF1-3 (human, UniProt Q9C0B0 31-174)
T1 sequence: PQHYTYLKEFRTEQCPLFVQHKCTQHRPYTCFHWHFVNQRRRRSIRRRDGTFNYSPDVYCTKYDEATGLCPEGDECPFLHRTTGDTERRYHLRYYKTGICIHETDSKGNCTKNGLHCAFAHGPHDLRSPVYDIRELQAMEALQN

B1: chr18:47247233:47247234:+_ENSMUSG00000042705_ENSMUST00000049388|mus_hu|motif|central (ssRNA)
RNA: GGGAGUUCUACAGUCCGACGAUCUUGUAUAUGGCUAUUUUCUUAAUUUUAUUCAUGUAAUUACCAAAGCUCUGUAUUCGGCGGAGGUACACAUCUUAUCUUGUAUCCAUGGACGCUCCUUGAUACAUUAUGGUAUCAUCCAGCCAACAGAGGAUUGAGCAUCA
B2: chr1:178670160:178670161:-_ENSMUSG00000057335_ENSMUST00000057037|mus_mus|FALSE|FALSE (ssRNA)
RNA: GGGAGUUCUACAGUCCGACGAUCCUGAGGCCUCGAGUCAACAGACCGACCGUUGUUUCCUUCUGGUGUUUUAGAAUGAACUAAUGGAGGUAUCUUUCGGAAGUUGAGACUUUCAUCAAAAACACGAUCAACCAACUCUUCUCUCAACAGAGGAUUGAGCAUCA
B3: 98562344_98563384_6126_CDS_ENSG00000196367_ENST00000456197|human|control|control (ssRNA)
RNA: GGGAGUUCUACAGUCCGACGAUCCCAUGCUCAUCACUGCCAGGCGCGUCUUCACCAGCUCCAGACUCAGCAUCACCAGCUCGCUUGUACCUGAGGUGGCUUCGGUGCUUCCUGACGCUGCCUGAGGGUUUAAAUGCUCCCGGACAACAGAGGAUUGAGCAUCA
B4: 33247490_33252972_1089_CDS_ENSG00000083642_ENST00000315596|human|control|control (ssRNA)
RNA: GGGAGUUCUACAGUCCGACGAUCCCUGCCCAAGUAGCACUGCCAAAGUGGCUUGUUUUGAGAAGCCAAUUCUGAAUCCUUUGCCCCAAACAUUUUUGCCAGUAGUUUAACAACUUGUAGGCGCUCCUCAUUAUCAUUGCUCUUCAACAGAGGAUUGAGCAUCA
B5: chr12:39756943:39756944:-_ENSG00000139116_ENST00000544797|hu_mus|hu_hu_hu_mus_False|1_18 (ssRNA)
RNA: GGGAGUUCUACAGUCCGACGAUCGGUUUGGCUGUUACCCCCAAGGGAAUCCUGCAAGAGUCUUGUCAGCUUAGAGUCUCUGUAAGGGACAUGGGUGGCUCUCUUGCUCUUGUCCCCCAAGGCACUUAUUACAUUCCCAAGUGCCAACAGAGGAUUGAGCAUCA
B6: chr2:224824363:224824364:+_ENSG00000135900_ENST00000258383|hu_mus|FALSE|FALSE (ssRNA)
RNA: GGGAGUUCUACAGUCCGACGAUCAGCUUCUUUCUCUAUGCCAAGGCUCUGACGUUUCGCCUCUUCGCUUUUGAUGUAGCAGCUAUUGAUAAAUGCAGUUUUGAGAAGGUCCAACGAAAAGGUUUCUUGUAAGCGAGAUCCAAACAACAGAGGAUUGAGCAUCA
B7: 64079182_64079302_4442_3pUTR_ENSMUSG00000025959_ENSMUST00000114086|mouse|control|control (ssRNA)
RNA: GGGAGUUCUACAGUCCGACGAUCCCCACAGCCAACAAAGGACUCUGAAGCAAGCAAGCACCAUCAUGGUAUCUCAGUGCGCCCUGCUCCAAGAGAGAUCAGGAGCAGAUCACAAAGACCUCACUGAUACAAAAGAGAAAUUACCAACAGAGGAUUGAGCAUCA
B8: chr1:82457952:82457953:+_ENSG00000117114_ENST00000335786|hu_mus|motif|central (ssRNA)
RNA: GGGAGUUCUACAGUCCGACGAUCAGCUUUGCUGAAACAAUUUACAUGUCAUUAGAACUUUACCAUAAAAUAAAUUAAUUACGGAAUAUAGCCAGAAGGAAUAUGGAAGAGUAAUAUUUCUGUUUUAUUUUAUUUUUAUUUUAUCAACAGAGGAUUGAGCAUCA
B9: chr10:111893621:111893622:+_ENSG00000148700_ENST00000277900|hu_hu|motif|central (ssRNA)
RNA: GGGAGUUCUACAGUCCGACGAUCUAAUUCAGACAGAUAGCUGUUUAUGGUGAAUUAUAAUAAUACUUCAUGAGGGCAGAGCGGAUUAAAACUAGUAAUUGCUUAAAAUUCAAAGCCAUUUCUGGACAUAUAAAAUGAGAGAUGCAACAGAGGAUUGAGCAUCA
B10: 94906243_94906363_1931_3pUTR_ENSG00000149212_ENST00000536441|human|control|control (ssRNA)
RNA: GGGAGUUCUACAGUCCGACGAUCAAAUAAAACACAUCAUUGCACAUUACAGCCGCAAAAAACAAAAAAAAAAAAACAAACGGCUAAACUUUGACACUAGAGAACUGAAUAAUUUUUGAUGCUAUAUCACAAAUAGCUUCAAUGCAACAGAGGAUUGAGCAUCA
B11: chr8:104081237:104081238:+_ENSG00000155097_ENST00000518738|hu_mus|motif|central (ssRNA)
RNA: GGGAGUUCUACAGUCCGACGAUCAACACACAGAAUUAUGCAUACCAUGAUAUCAAGGAGGAAAAUACCUCUUUAAAUAAACGGUUCGGUUUAUAAAUAAACUCUGAUUUUUUUCAGUACACAUUUACAGACCUGAUCAAUAAACAACAGAGGAUUGAGCAUCA
B12: chr10:111893599:111893600:+_ENSG00000148700_ENST00000277900|hu_hu|FALSE|FALSE (ssRNA)
RNA: GGGAGUUCUACAGUCCGACGAUCAUUCAGACAGAUAGCUGUUUAUGGUGAAUUAUAAUAAUACUUCAUGAGGGCAGAGCUAAUUAAAACUAGUAAUUGCUUAAAAUUCAAAGCCAUUUCUGGACAUAUAAAAUGAGAGAUGAACAACAGAGGAUUGAGCAUCA
B13: chr4:136876768:136876769:-_ENSMUSG00000006699_ENSMUST00000051477|mus_hu|FALSE|FALSE (ssRNA)
RNA: GGGAGUUCUACAGUCCGACGAUCAAAAAAAAAAAAAAACACACACACACAAAAAUUUUUUUUUUGAAACAACAAAAAAAAAUAGUACUAAUCACUUUUCUGACAAUACAAUUACUCAAAAUUAACUAGUACUGGGAGGGGGAACAACAGAGGAUUGAGCAUCA
B14: chrX:12193597:12193598:+_ENSMUSG00000031007_ENSMUST00000033313|mus_mus|motif|central (ssRNA)
RNA: GGGAGUUCUACAGUCCGACGAUCACAAAGCUAGUCUCUUCUGAAAUCAACAUAGUAUUUUUAAUAAUUUUAAUAUCUCGGCGGAACCACACGGAUCACCAAACUUGCAGAAGAGAUUAAAAACAGCUAGCUUGCUAGUCAUAUCAACAGAGGAUUGAGCAUCA
B15: 23644147_23644267_867_3pUTR_ENSMUSG00000028986_ENSMUST00000030841|mouse|control|control (ssRNA)
RNA: GGGAGUUCUACAGUCCGACGAUCUUGAAUAAGUGGUUCAGCUUGUACUGUUUUACUUAGGAAAUUCUUCGAUAUAAGAGGAAACCUGACUUUAGCAAGGAUAUCAACCAUGAAUGGCUGGCGGUUAGGCUCAUCAUAUUUCAACAACAGAGGAUUGAGCAUCA
B16: chr2:25965407:25965408:-_ENSG00000143970_ENST00000336112|hu_mus|motif|central (ssRNA)
RNA: GGGAGUUCUACAGUCCGACGAUCAUGUGCUGCCGGAAUAAAAUCUCUAGGCAGGCUCUUUUCAUCAGAUGCUUGGCCUCGGGAGAAUAUGUAAUUCUCCUGGCCUAAAGUGGUUUGCUCACUCACUGGUGCCUCAGUCUUACCCAACAGAGGAUUGAGCAUCA
B17: 82834861_82834981_3494_CDS_ENSG00000038427_ENST00000343200|human|control|control (ssRNA)
RNA: GGGAGUUCUACAGUCCGACGAUCUUCAUUGACAGUACCCACUUCUCCCAAUCCUUCGUCGAUAAUGGAGGAAGCUGUACCAGAAAACUUUUGCACAGCACUGGGAAGCACUGGAACAACAGAGCUGCUGACUGUGACCAGUUGCAACAGAGGAUUGAGCAUCA
B18: chr14:70842435:70842436:-_ENSG00000213463_ENST00000256366|hu_hu|motif|central (ssRNA)
RNA: GGGAGUUCUACAGUCCGACGAUCCUGCACCUGUAACCUGUGCUGCACUCUCAGAGACACAGCAUAGCCUGCAUUACGAAAGAGGUCGGCAGCAUCCUGGUGCAGCAGGUUCUUUAGGUCUUGGCCAUUUACCGAAAGGAUCUUCAACAGAGGAUUGAGCAUCA
B19: chr6:13622506:13622507:-_ENSG00000010017_ENST00000011619|hu_mus|FALSE|FALSE (ssRNA)
RNA: GGGAGUUCUACAGUCCGACGAUCAGGAAGCAAUGUAAAGCGACAAAAACCUGUCCCCAGUACAUAAUUAAAAAAAAAUCUAAAUUUCAAAUCAGCAGAGCCGGUCUACUUCCAUGUUGACUGUUUGCCACAAUGUGAGUGUGACAACAGAGGAUUGAGCAUCA
B20: chr10:111893621:111893622:+_ENSG00000148700_ENST00000277900|hu_hu|FALSE|FALSE (ssRNA)
RNA: B9 RNA with G82U, G83A
B21: chr1:109605286:109605287:-_ENSG00000197780_ENST00000461096|hu_mus|hu_hu_hu_mus_True|8_88 (ssRNA)
RNA: GGGAGUUCUACAGUCCGACGAUCAAGUUUCAGAGUAACAUUCAGUAUACUUAAAUCAUGCAAUUAUCCUUAUUAUAAGCUAAGCAGAAUAAUAAUUUAAUACCGUAAGUGAACUACACACAAAGCCGUGUAUUCAGAAAUGGUCAACAGAGGAUUGAGCAUCA
B22: chr18:56900473:56900474:+_ENSMUSG00000024590_ENSMUST00000025486|mus_mus|FALSE|FALSE (ssRNA)
RNA: GGGAGUUCUACAGUCCGACGAUCAACAUCUAUCUCUUCAAUGCACACGUUCCCCGUGGCUGAGGCAGAGUGGGAAAUGCUAACACUGCUGCUCGCCUCCGACUCCUCCACAUCAACUCUCUUCCGCUUUCCUCUGGUGGUGCGCAACAGAGGAUUGAGCAUCA

Target: T1, UNK ZnF1-3
Assay: nsRBNS (natural sequence RNA bind-n-seq); RBNS binding buffer (assumed for nsRBNS): 25 mM Tris pH 7.5, 150 mM KCl, 3 mM MgCl2, 0.01% Triton X-100, 500 ug/ml BSA, 20 U/ml SUPERase-In, 4 C; UNK is unkempt and MSI1 is Musashi-1; names of the RNAs are library labels; protein concentration not given here; high values mean tight binding

Question: For B1, which binding signal is on record?
Answer: 1.03 enrichment R

Question: B2 was tested. Which binding signal did it give?
Answer: 1 enrichment R

Question: B3 was tested. Which binding signal did it give?
Answer: 0.681 enrichment R

Question: How did the binding signal turn out when B4 was run?
Answer: 0.879 enrichment R

Question: B5 was tested. Which binding signal did it give?
Answer: 0.497 enrichment R

Question: Which binding signal does the source give for B6 here?
Answer: 1 enrichment R

Question: Which binding signal does the source give for B7 here?
Answer: 1.03 enrichment R

Question: For B8, which binding signal is on record?
Answer: 3.79 enrichment R

Question: How did the binding signal turn out when B9 was run?
Answer: 4.04 enrichment R

Question: With B10 as the binder, how does the binding signal read?
Answer: 6.07 enrichment R

Question: Which binding signal does the source give for B11 here?
Answer: 0.25 enrichment R

Question: Which binding signal does the source give for B12 here?
Answer: 4.42 enrichment R

Question: Which binding signal does the source give for B13 here?
Answer: 3.42 enrichment R

Question: With B14 as the binder, how does the binding signal read?
Answer: 1.81 enrichment R

Question: For B15, which binding signal is on record?
Answer: 0.91 enrichment R

Question: B16 was tested. Which binding signal did it give?
Answer: 0.714 enrichment R

Question: How did the binding signal turn out when B17 was run?
Answer: 0.912 enrichment R

Question: For B18, which binding signal is on record?
Answer: 0.468 enrichment R

Question: B19 was tested. Which binding signal did it give?
Answer: 2.67 enrichment R

Question: For B20, which binding signal is on record?
Answer: 5.27 enrichment R

Question: B21 was tested. Which binding signal did it give?
Answer: 0.504 enrichment R

Question: B22 was tested. Which binding signal did it give?
Answer: 1.08 enrichment R
